From the supplement of paper PMC8728848
The full list was thinned out, with the strongest signals kept by preference.

Tests used:
Assay in all cases: glycan array binding signal (z-score within array); higher = stronger binding
Conditions in all cases: glycan notation: IUPAC condensed, linker removed
Gal4S6S(b1-4)GlcNAc = target: Gal4S6S(b1-4)GlcNAc
Summary of the method: (§1)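 Arrays were curated from the Consortium for Functional Glycomics database, 3228 in total, and kept only where the protein sequence was available. Binding is expressed as a within-array Z-score. This score was averaged across arrays of the same protein sequence at different concentrations or buffers and across linkers, and negative values can be read as non-binding.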

Gal6S(b1-3)GlcNAc = target: Gal6S(b1-3)GlcNAc
Summary of the method: as §1

Gal6S(b1-3)GlcNAc6S = target: Gal6S(b1-3)GlcNAc6S
Summary of the method: as §1

Gal6S(b1-4)Glc = target: Gal6S(b1-4)Glc
Summary of the method: as §1

Gal6S(b1-4)Glc6S = target: Gal6S(b1-4)Glc6S
Summary of the method: as §1

Gal6S(b1-4)GlcNAc6S = target: Gal6S(b1-4)GlcNAc6S
Summary of the method: as §1

Glc(a1-4)Glc = target: Glc(a1-4)Glc
Summary of the method: as §1

[1] = target: GlcNAc(a1-4)Gal(b1-4)GalNAc
Summary of the method: as §1

[2] = target: GlcNAc(a1-4)Gal(b1-4)GlcNAc(b1-3)Gal(b1-4)GlcNAc(b1-3)Gal(b1-4)GlcNAc
Summary of the method: as §1

[3] = target: GlcNAc(a1-4)Gal(b1-4)GlcNAc(b1-3)Gal(b1-4)[Fuc(a1-3)]GlcNAc(b1-3)Gal(b1-4)[Fuc(a1-3)]GlcNAc
Summary of the method: as §1

[4] = target: GlcNAc(b1-2)[GlcNAc(b1-4)]Man(a1-3)[GlcNAc(b1-2)Man(a1-6)]Man(b1-4)GlcNAc(b1-4)GlcNAc
Summary of the method: as §1

[5] = target: GlcNAc(b1-3)Gal(b1-4)GlcNAc(b1-2)Man(a1-3)[GlcNAc(b1-3)Gal(b1-4)GlcNAc(b1-2)Man(a1-6)]Man(b1-4)GlcNAc(b1-4)[Fuc(a1-6)]GlcNAc
Summary of the method: as §1

[6] = target: GlcNAc(b1-3)Gal(b1-4)GlcNAc(b1-3)Gal(b1-4)GlcNAc(b1-2)Man(a1-3)[GlcNAc(b1-3)Gal(b1-4)GlcNAc(b1-3)Gal(b1-4)GlcNAc(b1-2)Man(a1-6)]Man(b1-4)GlcNAc(b1-4)[Fuc(a1-6)]GlcNAc
Summary of the method: as §1

[7] = target: GlcNAc(b1-3)Gal(b1-4)GlcNAc(b1-3)Gal(b1-4)GlcNAc(b1-3)Gal(b1-4)GlcNAc(b1-2)[GlcNAc(b1-3)Gal(b1-4)GlcNAc(b1-3)Gal(b1-4)GlcNAc(b1-3)Gal(b1-4)GlcNAc(b1-6)]Man(a1-6)[GlcNAc(b1-3)Gal(b1-4)GlcNAc(b1-3)Gal(b1-4)GlcNAc(b1-3)Gal(b1-4)GlcNAc(b1-2)Man(a1-3)]Man(b1-4)GlcNAc(b1-4)[Fuc(a1-6)]GlcNAc
Summary of the method: as §1

[8] = target: GlcNAc(b1-3)Gal(b1-4)GlcNAc(b1-3)Gal(b1-4)GlcNAc(b1-3)Gal(b1-4)GlcNAc(b1-3)Gal(b1-4)GlcNAc(b1-2)Man(a1-3)[GlcNAc(b1-3)Gal(b1-4)GlcNAc(b1-3)Gal(b1-4)GlcNAc(b1-3)Gal(b1-4)GlcNAc(b1-3)Gal(b1-4)GlcNAc(b1-2)Man(a1-6)]Man(b1-4)GlcNAc(b1-4)[Fuc(a1-6)]GlcNAc
Summary of the method: as §1

[9] = target: GlcNAc(b1-3)Gal(b1-4)GlcNAc(b1-6)[Gal(b1-3)]GalNAc
Summary of the method: as §1

GlcNAc(b1-3)Man = target: GlcNAc(b1-3)Man
Summary of the method: as §1

GlcNAc(b1-6)GalNAc = target: GlcNAc(b1-6)GalNAc
Summary of the method: as §1

[10] = target: Man(a1-2)Man(a1-2)Man(a1-6)[Man(a1-3)]Man
Summary of the method: as §1

[11] = target: Man(a1-2)Man(a1-3)[Man(a1-2)Man(a1-6)]Man
Summary of the method: as §1

[12] = target: Man(a1-2)Man(a1-3)[Man(a1-6)]Man(a1-6)[Man(a1-2)Man(a1-3)]Man(b1-4)GlcNAc(b1-4)GlcNAc
Summary of the method: as §1

Man(a1-6)Man = target: Man(a1-6)Man
Summary of the method: as §1

MurNAc(b1-4)GlcNAc = target: MurNAc(b1-4)GlcNAc
Summary of the method: as §1

[13] = target: Neu5Ac(a2-3)Gal(b1-3)[Fuc(a1-4)]GlcNAc(b1-3)Gal(b1-4)[Fuc(a1-3)]GlcNAc
Summary of the method: as §1

[14] = target: Neu5Ac(a2-3)Gal(b1-4)GlcNAc(b1-3)Gal(b1-3)GlcNAc
Summary of the method: as §1

[15] = target: Neu5Ac(a2-3)Gal(b1-4)GlcNAc(b1-6)GalNAc
Summary of the method: as §1

[16] = target: Neu5Ac(a2-3)Gal(b1-4)GlcNAc(b1-6)[Gal(b1-3)]GalNAc
Summary of the method: as §1

[17] = target: Neu5Ac(a2-3)[GalNAc(b1-4)]Gal(b1-4)GlcNAc
Summary of the method: as §1

[18] = target: Neu5Ac(a2-3)[GalNAc(b1-4)]Gal(b1-4)GlcNAc(b1-3)GalNAc
Summary of the method: as §1

[19] = target: Neu5Ac(a2-6)Gal(b1-4)GlcNAc(b1-2)Man(a1-3)[Neu5Ac(a2-6)Gal(b1-4)GlcNAc(b1-2)Man(a1-6)]Man(b1-4)GlcNAc(b1-4)GlcNAc
Summary of the method: as §1

[20] = target: Neu5Ac(a2-6)Gal(b1-4)GlcNAc(b1-3)GalNAc
Summary of the method: as §1

[21] = target: Neu5Ac(a2-6)Gal(b1-4)GlcNAc(b1-6)[Gal(b1-3)]GalNAc
Summary of the method: as §1

[22] = target: Neu5Ac9Ac(a2-3)Gal(b1-4)GlcNAc
Summary of the method: as §1

[23] = target: Neu5Gc(a2-3)Gal(b1-3)[Fuc(a1-4)]GlcNAc
Summary of the method: as §1

[24] = target: Neu5Gc(a2-3)Gal(b1-4)GlcNAc(b1-3)Gal(b1-4)GlcNAc(b1-2)Man(a1-3)[Neu5Gc(a2-3)Gal(b1-4)GlcNAc(b1-3)Gal(b1-4)GlcNAc(b1-2)Man(a1-6)]Man(b1-4)GlcNAc(b1-4)GlcNAc
Summary of the method: as §1

[25] = target: Neu5Gc(b2-6)Gal(b1-4)GlcNAc
Summary of the method: as §1

B1: SP16664B-bot-474-25-474 (Bacteroides ovatus) (protein)
chain: CEEDIEIGNKIDESSYLASTQLSGLLLDENTNKNSSVIELRNNEYSTNVVFRLSKLPQKGVDVQIAVEESYAAIYNTIHETDFEVFPAANVKIANNGTFVLAPDDKVTPSVKVTLTAFDGMEEDKTYIVPLTVTSSTEGVTFTETSKHMVLLVQDYRNKPNTNKGEDAVQTVLYFEVNDTNPLNALEFLTESGKYFFDHIVLFAANINWDPEKQRVYLANNENVQFLLDNNDKYLQPLRKAGMKIIISILGNHDEAGVAQLSDMGAREFARELAAYCRAYNLDGVAFDDEYSNSPDLSNPWLASPSAYAGSRLMYECKAVMPEKIVSLYNLGNMYSSSLQVIDGIEPGQYCDYAVADYGGAAGPGTGMTLKQCAGMSIELRRGSGNSSESTARSRKEAGYGYYMFFALDPSLYGSQVYRCQSVCKGLYDETLVYPSYYYKKNSTEREAIN
Gal4S6S(b1-4)GlcNAc
  glycan array binding signal (z-score): -0.008
Gal6S(b1-3)GlcNAc
  glycan array binding signal (z-score): 0.118
Gal6S(b1-3)GlcNAc6S
  glycan array binding signal (z-score): 0.522
Gal6S(b1-4)Glc
  glycan array binding signal (z-score): -0.453
Gal6S(b1-4)Glc6S
  glycan array binding signal (z-score): 0.797
Gal6S(b1-4)GlcNAc6S
  glycan array binding signal (z-score): -0.289
Glc(a1-4)Glc
  glycan array binding signal (z-score): -0.119
[1]
  glycan array binding signal (z-score): 0.293
[2]
  glycan array binding signal (z-score): -0.159
[3]
  glycan array binding signal (z-score): 4.58
[4]
  glycan array binding signal (z-score): 0.16
[5]
  glycan array binding signal (z-score): 0.352
[6]
  glycan array binding signal (z-score): 11.2
[7]
  glycan array binding signal (z-score): 0.018
[8]
  glycan array binding signal (z-score): 0.334
[9]
  glycan array binding signal (z-score): 1.57
GlcNAc(b1-3)Man
  glycan array binding signal (z-score): 0.501
GlcNAc(b1-6)GalNAc
  glycan array binding signal (z-score): -0.234
[10]
  glycan array binding signal (z-score): -0.417
[11]
  glycan array binding signal (z-score): -0.568
[12]
  glycan array binding signal (z-score): -0.368
Man(a1-6)Man
  glycan array binding signal (z-score): 0.198
MurNAc(b1-4)GlcNAc
  glycan array binding signal (z-score): -0.181
[13]
  glycan array binding signal (z-score): 0.654
[14]
  glycan array binding signal (z-score): -0.055
[15]
  glycan array binding signal (z-score): -0.362
[16]
  glycan array binding signal (z-score): -0.456
[17]
  glycan array binding signal (z-score): -0.21
[18]
  glycan array binding signal (z-score): 0.051
[19]
  glycan array binding signal (z-score): -0.081
[20]
  glycan array binding signal (z-score): -0.034
[21]
  glycan array binding signal (z-score): -0.15
[22]
  glycan array binding signal (z-score): -0.181
[23]
  glycan array binding signal (z-score): -0.071
[24]
  glycan array binding signal (z-score): -0.304
[25]
  glycan array binding signal (z-score): 0.041
